Assays:
Experiment in all cases: log2 ratio of Biotin-Ahx-Ub-VS probe labelling (fragment/DMSO); higher = less target engagement (more negative = stronger competition), active = hit call of the paper (q ≤ 0.05, log2 ratio ≤ -1)
Details in all cases: compound concentration: 200 uM; treatment time: 3 h
USP42 = target: T1, USP42 (UniProt Q9H9J4)
T1 sequence (whole entry): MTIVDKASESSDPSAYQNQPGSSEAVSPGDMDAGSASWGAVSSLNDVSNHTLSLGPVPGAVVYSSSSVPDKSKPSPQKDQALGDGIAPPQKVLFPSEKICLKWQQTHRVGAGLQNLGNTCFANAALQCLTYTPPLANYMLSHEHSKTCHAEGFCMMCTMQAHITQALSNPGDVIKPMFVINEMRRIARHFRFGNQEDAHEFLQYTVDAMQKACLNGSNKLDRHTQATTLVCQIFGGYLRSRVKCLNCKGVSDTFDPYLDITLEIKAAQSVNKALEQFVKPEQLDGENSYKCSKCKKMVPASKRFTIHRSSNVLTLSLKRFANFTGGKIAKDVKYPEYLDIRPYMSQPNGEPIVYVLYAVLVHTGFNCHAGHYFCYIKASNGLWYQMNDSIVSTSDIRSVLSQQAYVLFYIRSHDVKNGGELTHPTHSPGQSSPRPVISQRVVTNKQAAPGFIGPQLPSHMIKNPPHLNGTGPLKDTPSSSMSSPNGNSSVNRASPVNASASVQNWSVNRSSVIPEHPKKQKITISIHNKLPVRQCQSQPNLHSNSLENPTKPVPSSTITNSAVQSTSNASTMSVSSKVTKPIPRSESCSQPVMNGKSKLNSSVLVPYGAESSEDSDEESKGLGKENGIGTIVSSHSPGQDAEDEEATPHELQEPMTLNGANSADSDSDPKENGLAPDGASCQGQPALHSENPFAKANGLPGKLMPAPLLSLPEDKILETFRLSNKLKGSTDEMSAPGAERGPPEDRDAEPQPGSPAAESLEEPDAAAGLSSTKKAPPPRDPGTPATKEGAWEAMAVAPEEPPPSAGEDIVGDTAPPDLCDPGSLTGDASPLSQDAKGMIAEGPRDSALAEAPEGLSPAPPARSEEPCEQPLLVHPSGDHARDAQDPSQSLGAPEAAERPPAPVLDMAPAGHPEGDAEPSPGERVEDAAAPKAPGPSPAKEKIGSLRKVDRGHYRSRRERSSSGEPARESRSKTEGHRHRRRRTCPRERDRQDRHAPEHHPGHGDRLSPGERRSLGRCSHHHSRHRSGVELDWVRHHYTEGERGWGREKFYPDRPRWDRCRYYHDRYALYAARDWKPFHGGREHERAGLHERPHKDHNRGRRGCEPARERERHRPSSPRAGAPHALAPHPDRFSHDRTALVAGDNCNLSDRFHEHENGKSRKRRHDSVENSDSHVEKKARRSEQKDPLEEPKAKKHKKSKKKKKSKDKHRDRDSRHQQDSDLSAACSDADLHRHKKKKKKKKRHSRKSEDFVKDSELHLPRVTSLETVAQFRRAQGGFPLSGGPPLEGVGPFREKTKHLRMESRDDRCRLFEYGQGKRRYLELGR
Summary of the method: (§1)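 In triplicate, 495 µg of HEK293T lysate per sample was incubated with fragment at 200 µM or vehicle for 3 h. Biotin-Ahx-Ub-VS was then added to 0.5 µM final for 1 h, and labelled DUBs were captured with NeutrAvidin, digested with LysC and trypsin, and measured by diaPASEF LC-MS/MS. Data are average log2 fragment/vehicle ratios by unpaired t-test from global-median-normalised Spectronaut label-free quantities, restricted to proteins with ≥2 unique peptides.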

USP46 = USP46 (UniProt P62068)
Chain of USP46 (P62068 whole entry): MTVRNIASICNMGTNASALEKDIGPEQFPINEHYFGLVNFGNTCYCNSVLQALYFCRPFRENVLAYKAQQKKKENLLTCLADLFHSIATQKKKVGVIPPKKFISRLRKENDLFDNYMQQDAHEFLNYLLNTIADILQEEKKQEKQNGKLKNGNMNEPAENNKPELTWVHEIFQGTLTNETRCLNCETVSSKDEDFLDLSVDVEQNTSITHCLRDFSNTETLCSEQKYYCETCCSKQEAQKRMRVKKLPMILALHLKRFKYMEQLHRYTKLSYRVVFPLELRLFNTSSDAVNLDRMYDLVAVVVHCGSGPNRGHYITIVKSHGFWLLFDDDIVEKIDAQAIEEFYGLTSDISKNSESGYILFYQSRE
Summary of the method: as §1

USP47 = target: T2, USP47 (UniProt Q96K76)
T2 sequence (whole entry): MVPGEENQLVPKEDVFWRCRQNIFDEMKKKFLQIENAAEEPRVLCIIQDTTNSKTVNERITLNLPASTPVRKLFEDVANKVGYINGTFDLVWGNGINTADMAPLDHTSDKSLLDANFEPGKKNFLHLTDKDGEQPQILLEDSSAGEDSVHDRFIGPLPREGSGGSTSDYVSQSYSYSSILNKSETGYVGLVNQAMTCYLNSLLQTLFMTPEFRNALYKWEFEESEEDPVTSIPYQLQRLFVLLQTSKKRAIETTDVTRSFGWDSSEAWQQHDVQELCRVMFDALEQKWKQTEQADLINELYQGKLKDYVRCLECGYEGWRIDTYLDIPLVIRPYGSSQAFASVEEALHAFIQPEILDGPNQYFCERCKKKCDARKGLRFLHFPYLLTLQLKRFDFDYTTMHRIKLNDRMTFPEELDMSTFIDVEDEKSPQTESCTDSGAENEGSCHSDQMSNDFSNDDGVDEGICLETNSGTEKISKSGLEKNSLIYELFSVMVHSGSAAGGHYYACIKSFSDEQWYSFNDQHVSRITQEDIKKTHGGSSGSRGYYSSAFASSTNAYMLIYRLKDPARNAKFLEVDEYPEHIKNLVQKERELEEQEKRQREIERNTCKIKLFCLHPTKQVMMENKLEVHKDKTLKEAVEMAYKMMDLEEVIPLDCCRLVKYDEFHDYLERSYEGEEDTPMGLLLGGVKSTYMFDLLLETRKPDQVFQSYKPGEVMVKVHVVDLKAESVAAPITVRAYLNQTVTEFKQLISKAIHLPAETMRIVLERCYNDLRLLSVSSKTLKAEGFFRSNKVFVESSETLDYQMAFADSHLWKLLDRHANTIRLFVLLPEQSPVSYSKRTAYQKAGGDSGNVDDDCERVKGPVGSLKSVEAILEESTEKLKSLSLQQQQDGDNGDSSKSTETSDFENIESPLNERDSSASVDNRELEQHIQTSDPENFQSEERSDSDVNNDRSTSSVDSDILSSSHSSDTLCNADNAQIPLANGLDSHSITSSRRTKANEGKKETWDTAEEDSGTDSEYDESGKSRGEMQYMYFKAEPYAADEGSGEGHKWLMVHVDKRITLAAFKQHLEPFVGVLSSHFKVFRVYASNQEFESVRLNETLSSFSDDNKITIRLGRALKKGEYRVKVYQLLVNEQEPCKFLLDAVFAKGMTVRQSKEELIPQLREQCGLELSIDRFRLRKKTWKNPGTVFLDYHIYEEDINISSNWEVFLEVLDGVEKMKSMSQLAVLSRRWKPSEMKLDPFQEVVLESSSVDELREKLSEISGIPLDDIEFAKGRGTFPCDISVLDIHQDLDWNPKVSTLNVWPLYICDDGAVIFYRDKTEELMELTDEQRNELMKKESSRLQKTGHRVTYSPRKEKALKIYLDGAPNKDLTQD
Summary of the method: as §1

USP48 = target: T3, USP48 (UniProt Q86UV5)
T3 sequence (whole entry): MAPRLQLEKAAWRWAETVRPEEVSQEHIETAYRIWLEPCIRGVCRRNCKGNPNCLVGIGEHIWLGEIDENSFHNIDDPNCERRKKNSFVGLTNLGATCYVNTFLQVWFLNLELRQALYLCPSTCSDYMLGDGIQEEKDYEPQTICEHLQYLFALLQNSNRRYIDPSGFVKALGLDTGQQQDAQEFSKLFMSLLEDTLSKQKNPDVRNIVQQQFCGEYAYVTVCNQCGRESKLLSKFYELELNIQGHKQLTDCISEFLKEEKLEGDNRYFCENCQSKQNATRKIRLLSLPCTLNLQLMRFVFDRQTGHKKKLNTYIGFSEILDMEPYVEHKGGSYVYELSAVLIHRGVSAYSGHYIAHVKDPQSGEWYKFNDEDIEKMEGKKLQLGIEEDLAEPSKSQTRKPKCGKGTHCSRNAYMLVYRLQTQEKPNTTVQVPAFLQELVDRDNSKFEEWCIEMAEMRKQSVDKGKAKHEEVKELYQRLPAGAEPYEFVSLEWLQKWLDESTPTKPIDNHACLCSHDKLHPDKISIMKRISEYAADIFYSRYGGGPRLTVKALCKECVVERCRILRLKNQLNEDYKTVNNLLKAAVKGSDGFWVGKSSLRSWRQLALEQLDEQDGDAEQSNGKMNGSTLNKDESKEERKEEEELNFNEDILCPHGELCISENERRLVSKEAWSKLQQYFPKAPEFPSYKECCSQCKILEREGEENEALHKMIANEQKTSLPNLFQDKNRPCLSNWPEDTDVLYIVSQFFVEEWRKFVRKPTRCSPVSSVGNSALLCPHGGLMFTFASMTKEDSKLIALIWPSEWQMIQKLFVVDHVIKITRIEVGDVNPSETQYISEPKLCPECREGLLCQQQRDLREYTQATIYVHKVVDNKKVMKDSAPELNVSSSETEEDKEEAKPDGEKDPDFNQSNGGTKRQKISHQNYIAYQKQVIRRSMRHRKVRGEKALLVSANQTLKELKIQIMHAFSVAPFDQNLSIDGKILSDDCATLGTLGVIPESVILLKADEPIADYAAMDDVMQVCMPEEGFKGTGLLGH
Summary of the method: as §1

USP5 = target: T4, USP5 (UniProt P45974)
T4 sequence (whole entry): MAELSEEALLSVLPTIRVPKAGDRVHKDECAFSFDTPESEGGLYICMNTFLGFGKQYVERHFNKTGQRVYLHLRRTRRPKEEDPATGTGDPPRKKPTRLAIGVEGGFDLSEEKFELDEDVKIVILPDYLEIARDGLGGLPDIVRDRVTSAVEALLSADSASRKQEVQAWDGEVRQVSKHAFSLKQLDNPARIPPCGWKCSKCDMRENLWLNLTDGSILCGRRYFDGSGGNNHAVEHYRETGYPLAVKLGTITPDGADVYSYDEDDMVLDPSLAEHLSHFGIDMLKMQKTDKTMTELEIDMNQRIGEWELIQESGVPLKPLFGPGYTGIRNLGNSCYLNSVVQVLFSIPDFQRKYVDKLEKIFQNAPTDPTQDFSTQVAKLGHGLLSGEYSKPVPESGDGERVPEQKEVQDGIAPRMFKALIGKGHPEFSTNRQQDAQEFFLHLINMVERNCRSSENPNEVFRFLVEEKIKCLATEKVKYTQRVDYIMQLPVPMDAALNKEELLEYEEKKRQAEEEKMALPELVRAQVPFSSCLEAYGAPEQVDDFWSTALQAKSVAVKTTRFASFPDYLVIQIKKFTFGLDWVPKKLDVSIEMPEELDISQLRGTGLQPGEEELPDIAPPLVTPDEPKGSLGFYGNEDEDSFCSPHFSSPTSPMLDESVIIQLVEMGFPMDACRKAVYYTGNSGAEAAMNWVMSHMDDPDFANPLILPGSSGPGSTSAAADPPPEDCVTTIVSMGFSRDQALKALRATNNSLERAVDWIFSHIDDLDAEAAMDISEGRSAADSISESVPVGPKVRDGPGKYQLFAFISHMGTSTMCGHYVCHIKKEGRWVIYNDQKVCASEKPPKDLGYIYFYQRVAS
Summary of the method: as §1

USP54 = USP54 (UniProt Q70EL1)
Chain of USP54 (Q70EL1 whole entry): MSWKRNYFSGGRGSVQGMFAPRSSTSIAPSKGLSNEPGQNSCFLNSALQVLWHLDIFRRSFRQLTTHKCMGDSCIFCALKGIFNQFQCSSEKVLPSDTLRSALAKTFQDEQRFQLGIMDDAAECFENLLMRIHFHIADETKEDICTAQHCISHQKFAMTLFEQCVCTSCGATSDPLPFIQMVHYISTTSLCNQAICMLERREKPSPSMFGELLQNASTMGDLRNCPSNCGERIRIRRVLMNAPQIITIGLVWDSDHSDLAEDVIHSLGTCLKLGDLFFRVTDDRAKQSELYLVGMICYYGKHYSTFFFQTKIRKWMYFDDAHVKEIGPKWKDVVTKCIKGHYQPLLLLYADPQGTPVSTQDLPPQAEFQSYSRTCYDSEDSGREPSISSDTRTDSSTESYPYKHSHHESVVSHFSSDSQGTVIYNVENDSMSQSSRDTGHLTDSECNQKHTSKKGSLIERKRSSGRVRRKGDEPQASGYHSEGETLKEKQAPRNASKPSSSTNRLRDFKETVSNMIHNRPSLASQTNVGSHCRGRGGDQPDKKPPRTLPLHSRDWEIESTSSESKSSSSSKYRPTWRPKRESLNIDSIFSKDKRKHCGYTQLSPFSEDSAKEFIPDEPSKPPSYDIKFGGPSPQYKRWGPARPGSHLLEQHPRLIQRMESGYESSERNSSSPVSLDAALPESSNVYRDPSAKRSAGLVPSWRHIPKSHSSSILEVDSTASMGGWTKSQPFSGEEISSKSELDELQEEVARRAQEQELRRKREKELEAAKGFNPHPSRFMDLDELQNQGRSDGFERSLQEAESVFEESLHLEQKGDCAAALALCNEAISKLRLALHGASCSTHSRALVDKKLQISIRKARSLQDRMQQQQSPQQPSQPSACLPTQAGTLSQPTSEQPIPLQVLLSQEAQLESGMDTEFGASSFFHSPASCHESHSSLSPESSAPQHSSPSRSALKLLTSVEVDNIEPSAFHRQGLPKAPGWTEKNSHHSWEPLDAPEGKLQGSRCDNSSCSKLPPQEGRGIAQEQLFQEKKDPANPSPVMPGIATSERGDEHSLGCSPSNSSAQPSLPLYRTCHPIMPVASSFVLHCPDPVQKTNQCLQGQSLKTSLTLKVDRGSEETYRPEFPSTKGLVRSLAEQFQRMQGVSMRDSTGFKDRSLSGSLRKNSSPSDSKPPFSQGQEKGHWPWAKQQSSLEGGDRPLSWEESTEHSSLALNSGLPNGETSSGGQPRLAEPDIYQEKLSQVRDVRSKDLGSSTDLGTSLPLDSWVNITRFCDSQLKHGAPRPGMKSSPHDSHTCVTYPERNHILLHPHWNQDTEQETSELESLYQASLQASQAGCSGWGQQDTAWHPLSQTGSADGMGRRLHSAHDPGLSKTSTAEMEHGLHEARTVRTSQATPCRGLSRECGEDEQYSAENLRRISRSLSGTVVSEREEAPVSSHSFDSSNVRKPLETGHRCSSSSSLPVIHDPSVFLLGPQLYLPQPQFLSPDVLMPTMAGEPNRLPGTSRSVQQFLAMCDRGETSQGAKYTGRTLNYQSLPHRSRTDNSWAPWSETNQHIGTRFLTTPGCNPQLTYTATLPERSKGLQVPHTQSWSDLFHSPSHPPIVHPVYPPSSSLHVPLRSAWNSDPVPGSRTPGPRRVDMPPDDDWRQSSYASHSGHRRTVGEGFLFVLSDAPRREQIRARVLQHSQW
Summary of the method: as §1

USP7 = USP7 (UniProt Q93009)
Chain of USP7 (Q93009 whole entry, looked up): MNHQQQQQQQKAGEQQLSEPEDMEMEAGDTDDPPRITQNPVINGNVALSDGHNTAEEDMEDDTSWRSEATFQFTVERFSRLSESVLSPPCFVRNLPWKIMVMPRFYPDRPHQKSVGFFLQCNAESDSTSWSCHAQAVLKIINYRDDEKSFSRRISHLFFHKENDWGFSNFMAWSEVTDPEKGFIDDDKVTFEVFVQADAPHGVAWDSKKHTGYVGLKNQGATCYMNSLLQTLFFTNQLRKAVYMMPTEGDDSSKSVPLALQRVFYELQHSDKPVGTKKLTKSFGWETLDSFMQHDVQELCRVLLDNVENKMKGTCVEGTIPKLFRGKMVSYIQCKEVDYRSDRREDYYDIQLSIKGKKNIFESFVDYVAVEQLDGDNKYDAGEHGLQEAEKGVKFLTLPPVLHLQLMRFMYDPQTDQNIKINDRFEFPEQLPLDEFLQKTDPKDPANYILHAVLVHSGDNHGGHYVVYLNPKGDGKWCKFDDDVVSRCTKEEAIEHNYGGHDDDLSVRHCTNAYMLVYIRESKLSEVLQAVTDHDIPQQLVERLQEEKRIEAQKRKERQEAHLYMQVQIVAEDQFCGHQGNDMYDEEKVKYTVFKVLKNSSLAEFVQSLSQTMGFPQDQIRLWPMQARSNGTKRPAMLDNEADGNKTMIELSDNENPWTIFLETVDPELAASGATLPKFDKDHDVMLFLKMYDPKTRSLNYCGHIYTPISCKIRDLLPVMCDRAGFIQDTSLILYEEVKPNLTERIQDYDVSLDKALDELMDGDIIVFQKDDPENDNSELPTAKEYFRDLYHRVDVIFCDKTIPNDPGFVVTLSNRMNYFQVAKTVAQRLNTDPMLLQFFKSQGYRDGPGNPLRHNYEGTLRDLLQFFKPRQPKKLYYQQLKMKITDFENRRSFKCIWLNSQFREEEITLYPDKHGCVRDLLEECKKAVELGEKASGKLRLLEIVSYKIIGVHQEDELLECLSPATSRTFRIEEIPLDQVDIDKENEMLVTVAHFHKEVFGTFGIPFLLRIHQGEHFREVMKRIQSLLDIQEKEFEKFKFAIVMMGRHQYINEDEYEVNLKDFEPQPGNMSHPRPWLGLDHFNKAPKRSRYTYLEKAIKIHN
Summary of the method: as §1

USP8 = target: T5, USP8 (UniProt P40818)
T5 sequence (whole entry): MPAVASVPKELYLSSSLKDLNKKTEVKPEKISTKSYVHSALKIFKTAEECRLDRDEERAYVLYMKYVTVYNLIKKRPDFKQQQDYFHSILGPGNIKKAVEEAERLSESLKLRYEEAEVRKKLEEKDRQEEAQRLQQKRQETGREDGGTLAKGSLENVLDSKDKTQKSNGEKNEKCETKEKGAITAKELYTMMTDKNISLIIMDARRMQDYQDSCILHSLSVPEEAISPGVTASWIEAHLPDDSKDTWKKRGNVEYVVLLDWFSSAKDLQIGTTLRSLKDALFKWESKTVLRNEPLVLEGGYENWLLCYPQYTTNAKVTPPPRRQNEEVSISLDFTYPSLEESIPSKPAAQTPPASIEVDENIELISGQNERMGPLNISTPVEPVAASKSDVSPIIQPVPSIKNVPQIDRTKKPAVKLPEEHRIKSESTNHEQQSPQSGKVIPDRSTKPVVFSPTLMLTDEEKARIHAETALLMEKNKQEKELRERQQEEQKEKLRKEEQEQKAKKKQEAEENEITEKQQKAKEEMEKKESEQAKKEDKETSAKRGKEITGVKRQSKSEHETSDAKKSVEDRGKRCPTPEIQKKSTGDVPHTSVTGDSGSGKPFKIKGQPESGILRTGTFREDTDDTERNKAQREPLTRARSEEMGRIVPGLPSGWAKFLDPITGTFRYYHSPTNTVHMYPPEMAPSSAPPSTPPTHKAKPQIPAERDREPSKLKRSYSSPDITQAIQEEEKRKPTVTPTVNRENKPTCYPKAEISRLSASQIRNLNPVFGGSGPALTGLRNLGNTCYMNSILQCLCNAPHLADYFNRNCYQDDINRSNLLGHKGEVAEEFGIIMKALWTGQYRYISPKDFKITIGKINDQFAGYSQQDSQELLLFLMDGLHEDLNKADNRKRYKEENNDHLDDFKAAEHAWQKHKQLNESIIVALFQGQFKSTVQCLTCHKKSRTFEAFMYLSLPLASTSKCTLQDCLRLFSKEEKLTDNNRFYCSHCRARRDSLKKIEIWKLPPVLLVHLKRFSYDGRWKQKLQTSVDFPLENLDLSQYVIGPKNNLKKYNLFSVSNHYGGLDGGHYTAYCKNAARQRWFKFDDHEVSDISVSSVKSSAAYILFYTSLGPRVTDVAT
Summary of the method: as §1

USP9X = USP9X (UniProt Q93008)
Summary of the method: as §1

UniProt O00487 = target: UniProt O00487
Chain of UniProt O00487 (O00487 whole entry): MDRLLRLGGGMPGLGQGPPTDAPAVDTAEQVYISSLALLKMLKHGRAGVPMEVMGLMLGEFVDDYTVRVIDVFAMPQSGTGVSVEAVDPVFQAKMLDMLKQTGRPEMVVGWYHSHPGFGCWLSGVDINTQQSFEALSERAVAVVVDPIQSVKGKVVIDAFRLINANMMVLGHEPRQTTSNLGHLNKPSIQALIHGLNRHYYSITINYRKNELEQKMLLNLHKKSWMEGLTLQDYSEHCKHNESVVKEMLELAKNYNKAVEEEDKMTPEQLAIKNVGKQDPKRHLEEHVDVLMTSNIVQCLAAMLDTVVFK
Summary of the method: as §1

Measured: log2 ratio of Biotin-Ahx-Ub-VS probe labelling

O=C(CCl)Nc1cc(Cl)ccc1-n1cncn1
inactive: USP42 0.477 | USP46 -0.691 | USP47 -0.4 | USP48 -0.638 | USP5 -0.61 | USP54 0.943 | USP8 -0.73 | UniProt O00487 -0.13
active: USP7 -1.33 | USP9X -1.04

Reference: the supplement of paper PMC11732987, “Enantioselective OTUD7B fragment discovery through chemoproteomics screening and high-throughput optimisation” (Communications Chemistry, 2025)
